# Source: PubChem BioAssay AID1626 (SRMLSC, 2009)
# Out of some 220,000 compounds screened, about 2,000 (0.91%) were called active. About 2% were inconclusive and are not listed. Rule as the data show it: inconclusive = inhibition above about 80% without an active follow-up result; inactive = below that; test concentration not stated here. A selection follows. Results with a measured potency or affinity are listed apart.
# Assay: M. tuberculosis H37Rv growth inhibitors, H37Rv strain (AID 1626);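 also: bacteria incubated seven days before Alamar blue readout; 0% = bacteria only wells and 100% = bacteria with antibiotic wells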
# Details: stronger effect = higher value, concentration not given here
row,SMILES,inhibition
1,Cn1c(O)c(N=Nc2nc(-c3ccccc3)cs2)c2ccccc21,68% (inactive)
2,CCc1ccc2[nH]c(O)c(N=NC3=NC(=O)CS3)c2c1,1.19% (inactive)
3,COc1ccc(CCNC2CCCCC2)cc1OC,5.74% (inactive)
4,O=C(Nc1ccccn1)c1ccc(Br)c(S(=O)(=O)N2CCCCC2)c1,4.83% (inactive)
5,CCCN(N=Nc1cccc([N+](=O)[O-])c1)c1cccc([N+](=O)[O-])c1,1.3% (inactive)
6,O=c1cc(-c2ccc(O)cc2)oc2cc(O)cc(O)c12,-7.5% (inactive)
7,O=c1cc(-c2ccccc2)oc2cc(O)cc(O)c12,17.6% (inactive)
8,Cc1cc(OCC(=O)NC(C)C)ccc1Cl,8.21% (inactive)
9,Cc1noc(-c2ccc(C(F)(F)F)cc2)c1NC(=O)Nc1ccc(Cl)cc1,13.4% (inactive)
10,O=C(O)c1cccc(Cn2c(Cl)c(/C=N/NC(=O)c3ccc(O)cc3)sc2=O)c1,-11.5% (inactive)
11,O=c1[nH]c(SCc2ccc([N+](=O)[O-])cc2)nc2[nH]ncc12,-6.17% (inactive)
12,CC[C@H]1CC2CN3CCc4c([nH]c5cc(OC)ccc45)[C@](C(=O)OC)(C2)[C@H]13,-5.98% (inactive)
13,CC[C@H]1CC2CN3CCc4c([nH]c5ccccc45)C(C(=O)OC)(C2)C13 (some centres undefined),0.73% (inactive)
14,COC(=O)C1=C(c2cc3ccccc3o2)C[C@@H]2CC[C@H]1N2C(=O)NC(C)C,19.5% (inactive)
15,Cn1c(NCc2ccco2)nc2c1c(=O)n(Cc1ccc(Cl)cc1)c(=O)n2C,7.2% (inactive)
16,COc1ccc(CNc2nc3c(c(=O)n(Cc4ccc(Br)cc4)c(=O)n3C)n2C)cc1,34.1% (inactive)
17,Cn1c(NCc2ccccc2)nc2c1c(=O)n(Cc1ccccc1)c(=O)n2C,-5.24% (inactive)
18,Cn1c(NCc2ccco2)nc2c1c(=O)n(Cc1ccc(Cl)c(Cl)c1)c(=O)n2C,6.79% (inactive)
19,CC(C)c1nnc(N2C(=O)c3oc4ccccc4c(=O)c3C2c2ccco2)s1 (centres undefined),-6.42% (inactive)
20,CC(=O)c1ccc(NC(=O)CSc2nnc(Cn3cnc4ccccc43)o2)cc1,-0.74% (inactive)
21,CCc1cc2cc3c(cc2nc1SCC(=O)Nc1nnc(C)s1)OCCO3,-4.07% (inactive)
22,COc1ccc(C(CCNCc2ccccc2)c2ccc(F)cc2)cc1 (centres undefined),-2.55% (inactive)
23,COc1ccc(CNCCC(c2ccc(OC(C)C)cc2)C(C)C)cc1OC (centres undefined),45.4% (inactive)
24,COc1ccc(C(CCNCc2ccc(OC)c(OC)c2)c2ccc(F)cc2)cc1 (centres undefined),2.06% (inactive)

row,SMILES,inhibition
1,COc1ccc(CNCCC(c2ccc(F)cc2)c2ccc(OC)cc2)cc1 (centres undefined),41.6% (inactive)
2,COc1ccccc1Nc1nc(N)nc(CSC(=S)N2CCCCC2)n1,5.54% (inactive)
3,CCCc1nnc(SCC(=O)N2CCCCC2C)n1CC (centres undefined),-2.59% (inactive)
4,CCOc1ccc(-c2ccc(SCC(=O)NCC3CCCO3)nn2)cc1 (centres undefined),3.18% (inactive)
5,Cc1cc(=O)[nH]c(SCC(=O)Nc2ccccc2C)n1,-0.5% (inactive)
6,COc1ccccc1NS(=O)(=O)c1cccc(C(=O)N/N=C(\C)c2ccc(-n3ccnc3)cc2)c1,-7.54% (inactive)
7,C/C(O)=C(/C#N)c1nc2ccccc2[nH]1,10.1% (inactive)
8,c1ccc2c(NCC3CCCO3)nc(N3CCOCC3)nc2c1 (centres undefined),-4.2% (inactive)
9,c1ccc2c(N3CCOCC3)nc(N3CCOCC3)nc2c1,-0.04% (inactive)
10,CCCCNS(=O)(=O)c1ccc2nc(-c3cccnc3)cc(C(=O)NCCCN(CC)CC)c2c1,-1.2% (inactive)
11,O=C(Nc1ccc2c(c1)OCCO2)c1cccc(S(=O)(=O)N2CCOCC2)c1,2.68% (inactive)
12,Cc1ccc(CNC(=O)C2CCCN(Cc3cnn(-c4ccccc4)c3-n3cccc3)C2)cc1 (centres undefined),3.25% (inactive)
13,COc1ccc(CNc2ncnc3cc(Cl)ccc23)cc1OC,3.34% (inactive)
14,COc1cccc(CNc2ncnc3cc(Cl)ccc23)c1,2.79% (inactive)
15,COc1ccc(C(=O)C(CCC(CNC(C)(C)C)C(=O)c2ccc(OC)cc2)CNC(C)(C)C)cc1 (centres undefined),3.24% (inactive)
16,O=C(CSc1nc2ccccc2o1)N1CCN(C(=O)c2ccco2)CC1,8.7% (inactive)
17,N#CCSc1nc2ccccc2o1,-5.91% (inactive)
18,O=C(CSc1nc2ccccc2o1)c1cc2ccccc2oc1=O,1.02% (inactive)
19,O=C(OCC#CCSc1nc2ccccc2s1)c1ccco1,74.1% (inactive)
20,Cc1ccc2c(c1)c1c3n2CCCNC3CCC1 (centres undefined),3.76% (inactive)
21,c1ccc2c(c1)c1c3n2CCNC3CCC1 (centres undefined),3.79% (inactive)
22,COc1cc(OC)cc(C(=O)Nc2ccc(-c3nc4ccccc4o3)c(O)c2)c1,66.5% (inactive)
23,CCOC(=O)C(=O)Nc1nc(-c2ccccc2)c(-c2ccccc2)o1,-0.88% (inactive)
24,COc1cccc(C(=O)Nc2c(F)c(F)c(F)c(F)c2F)c1,0.52% (inactive)

row,SMILES,inhibition
1,CC(=O)Nc1nc(-c2ccccc2)c(-c2ccccc2)o1,56.4% (inactive)
2,COc1cccc(C(=O)Nc2ccccc2)c1,-3.26% (inactive)
3,COc1cc(OC)cc(C(=O)Nc2ccc(-c3nc4ccccc4o3)cc2)c1,16% (inactive)
4,CCCCCCN1C=C/C(=C\C=C(C#N)C#N)c2ccccc21,34.9% (inactive)
5,COc1ccccc1NC(=S)N(CCCN(C)C)Cc1cc2cc3c(cc2[nH]c1=O)OCO3,-2.36% (inactive)
6,CCOC(=O)CN1CC23C=CC(O2)C(C(=O)Nc2ccc(F)c(C)c2)C3C1=O (centres undefined),-11.9% (inactive)
7,CCCCNC(=O)COC(=O)c1ccc(C)c(NC(=O)c2ccco2)c1,-7% (inactive)
8,CCN1CCN(C(=O)C(=O)c2c(C)[nH]c3ccccc23)CC1,0.56% (inactive)
9,O=C(CSc1nnc(CCCN2C(=O)c3cccc4cccc(c34)C2=O)n1-c1ccccc1)N1CCN(CCO)CC1,-10.9% (inactive)
10,O=C1Nc2cc(Cl)cnc2N2CCCC12 (centres undefined),2.46% (inactive)
11,CCN(CC)CCCNC(=O)Cn1nc([N+](=O)[O-])c(Cl)c1C,-1.51% (inactive)
12,CCOC(=O)C1CCCN(C(=O)c2ccc(CNc3c(N4CCC(C)CC4)c(=O)c3=O)cc2)C1 (centres undefined),0.97% (inactive)
13,CC1CCN(c2c(NCc3ccc(C(=O)N4c5ccccc5CC4C)cc3)c(=O)c2=O)CC1 (centres undefined),7.17% (inactive)
14,CC1CCN(C(=O)c2ccc(CNc3c(N4CCCC4)c(=O)c3=O)cc2)CC1,78.3% (inactive)
15,O=C(NCc1ccccc1)c1ccc(CNc2c(N3CCCC3)c(=O)c2=O)cc1,3.31% (inactive)
16,Cc1cccc(N2CCN(C(=O)c3ccc(CNc4c(N5CCC(C)CC5)c(=O)c4=O)cc3)CC2)c1C,73.1% (inactive)
17,Cc1ccc(CNC(=O)c2ccc(CNc3c(N4CCCC4)c(=O)c3=O)cc2)cc1,8.62% (inactive)
18,O=[N+]([O-])c1ccc(N2CCC(O)CC2)nc1,-4.33% (inactive)
19,O=c1oc2ccccc2c(NCCO)c1[N+](=O)[O-],0.19% (inactive)
20,Cc1cc(C)cc(NC(=O)C2CCCC2)c1,-9.17% (inactive)
21,NC(=O)C1CCN(c2nc(-c3ccccc3)nc3c2oc2ccccc23)CC1,0.65% (inactive)
22,CCOC(=O)C1CCN(c2nc(-c3ccccc3)nc3c2oc2ccccc23)CC1,25.5% (inactive)
23,O=C(O)C1CCN(c2nc(-c3ccccc3)nc3c2oc2ccccc23)CC1,2.63% (inactive)
24,OCCN(CCO)c1nc(-c2ccccc2)nc2c1oc1ccccc12,0.94% (inactive)

row,SMILES,inhibition
1,COc1ccc(NC(=S)NCc2ccc(S(N)(=O)=O)cc2)c(OC)c1,6.58% (inactive)
2,O=C(NC1CCCC1)C(c1ccc(N2CCOCC2)cc1)N(Cc1ccccc1)C(=O)c1ccco1 (centres undefined),-11.4% (inactive)
3,O=c1c(C(c2ccccc2)c2c(O)nc3n(c2=O)CCCS3)c(O)nc2n1CCCS2,7.37% (inactive)
4,Cc1cc(C)c(S(=O)(=O)N2CCC(C(=O)NCc3ccc(Cl)cc3Cl)CC2)c(C)c1,4.79% (inactive)
5,O=S(=O)(c1ccccc1Br)N1CCC(O)(c2cccnc2)CC1,-4.98% (inactive)
6,CCOc1ccccc1NC(=O)C1CCCN(S(=O)(=O)c2ccc(OC)c(C)c2)C1 (centres undefined),-3.35% (inactive)
7,O=C(Nc1ccccc1)Nc1nnc(-c2ccccc2)o1,6.54% (inactive)
8,O=C(Nc1nnc(-c2cccnc2)o1)c1ccccc1Cl,4.74% (inactive)
9,O=C(Nc1ccccc1)c1nc2ccccc2s1,27.8% (inactive)
10,NC(=O)c1oc2ccccc2c1NC(=O)c1nc2ccccc2s1,-3.12% (inactive)
11,O=C(Nc1nnc(-c2ccccc2)o1)Nc1ccc(F)cc1F,7.77% (inactive)
12,O=C(Nc1ccc(F)cc1)Nc1nnc(-c2ccccc2)o1,-7.42% (inactive)
13,COc1ccc(CNC(=O)c2cnccn2)cc1,-0.78% (inactive)
14,COc1ccc(CCNC(=O)C2CCC(CNc3c(N4CCCC4)c(=O)c3=O)CC2)cc1OC (centres undefined),-2.59% (inactive)
15,COC(=O)[C@@H]1CCCN1Cc1c(C(=O)N2CCOCC2)nc2c(C)cccn12,-6.22% (inactive)
16,O=C(COc1ncnc2sccc12)N1CCN(C(=O)c2ccco2)CC1,-7.61% (inactive)
17,O=c1c2ccccc2c(C=NCCCN2CCOCC2)c(O)n1Cc1ccc2c(c1)OCO2,4.72% (inactive)
18,CC1(C)CC(N=Cc2c(O)n(Cc3ccc4c(c3)OCO4)c(=O)c3ccccc23)CC(C)(C)N1,15% (inactive)
19,O=C(c1ccccc1-n1cccc1)N1N=C(C(F)F)CC1(O)C(F)F (centres undefined),-5.84% (inactive)
20,Cc1ccc2occ(/C=N/NC(N)=S)c(=O)c2c1,-2.35% (inactive)
21,COc1cc(OC)cc(C(=O)/C=C2\Sc3ccccc3N2C)c1,-9.58% (inactive)
22,COc1ccc(C(=O)/C=C2\Sc3ccccc3N2C)cc1,-4.42% (inactive)
